Data on 7 compounds can be found in PubChem BioAssay (EPA / NIEHS).

Results filed as inconclusive are left out. The source made the active and inactive calls. How the source made its calls, unless noted: active means hit-call score of the fitted dose curve at least 0.9, where 1 is the maximum; inactive means score below 0.9.

The target in test [1] is Myc proto-oncogene protein (Homo sapiens) (UniProt P01106). Put plainly: ATG_Myc_CIS: Attagene CIS-FACTORIAL HepG2 Assay for human Myelocytomatosis (Myc) Proto-Oncogene Transcription Factor (AID 2282990). The note with it: HepG2, Attagene cis-reporter transcription factor activity; actives raise or lower the signal. An outline of the steps: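 Transiently transfected HepG2 cells bearing cis-promoter reporter units for endogenous transcription factors; 24 h exposure. Reporter mRNA measured by RT-PCR, 6-FAM primer extension, HpaI cut and capillary electrophoresis; bidirectional fit relative to DMSO.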
Myc proto-oncogene protein (Homo sapiens), sequence (P01106 whole entry, looked up): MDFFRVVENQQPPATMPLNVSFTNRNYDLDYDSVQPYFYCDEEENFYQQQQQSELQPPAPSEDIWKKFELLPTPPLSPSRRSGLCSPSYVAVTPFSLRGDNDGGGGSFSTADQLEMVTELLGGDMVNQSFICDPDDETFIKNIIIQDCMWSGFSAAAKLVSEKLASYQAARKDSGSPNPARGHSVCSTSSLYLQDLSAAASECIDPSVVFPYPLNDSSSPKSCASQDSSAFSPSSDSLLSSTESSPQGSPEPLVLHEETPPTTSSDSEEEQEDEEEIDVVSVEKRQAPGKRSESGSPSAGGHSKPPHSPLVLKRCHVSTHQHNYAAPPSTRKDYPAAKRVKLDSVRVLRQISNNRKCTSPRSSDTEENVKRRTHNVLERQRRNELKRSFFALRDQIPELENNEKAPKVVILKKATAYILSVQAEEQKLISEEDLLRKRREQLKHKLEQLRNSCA

Test [2] in a line: ATG_NF_kB_CIS: Attagene CIS-FACTORIAL HepG2 Assay for human Nuclear Factor Kappa B (NF-kB) (AID 2282991). The note with it: HepG2 Attagene cis-factorial NF-kB reporter mRNA; actives raise or lower the signal. An outline of the steps:
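DMSO served as negative control and baseline for bidirectional curve fitting. Transiently transfected HepG2 cells were dosed for 24 h, then reporter transcripts were measured by RT-PCR with capillary electrophoresis detection.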

Test [3] in a line: ATG_NRF2_ARE_CIS: Attagene CIS-FACTORIAL HepG2 Assay for human Nuclear Factor Erythroid 2 Related Factor 2 (NFR2) response to Antioxidant Response Elements (ARE) (AID 2282992).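 On AC50: reporter mRNA level measured by RT-PCR and capillary electrophoresis fluorescence.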 The note with it: HepG2 Attagene ARE/NRF2 reporter, transcription factor activity; actives raise or lower the signal. A digest of the protocol:
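HepG2 cells transiently transfected with multiplexed cis-regulated reporter transcription units measure endogenous transcription factor activity. Reporter mRNA at 24 h is quantified by RT-PCR, fluorescent labelling and capillary electrophoresis, with bidirectional fitting relative to DMSO.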

Test [4] can be described thus: ATG_Oct_MLP_CIS: Attagene CIS-FACTORIAL HepG2 Assay for human Octamer-Binding Transcription Factor (Oct) (AID 2282993). The following applies: HepG2 Attagene cis-factorial Oct reporter, mRNA; actives raise or lower the signal. An outline of the steps: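 HepG2, transient MRTU transfection, cis promoter elements; 24 h dosing; RT-PCR/CE fluorescence read-out of reporter mRNA; fit both directions vs DMSO.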

Test [5] deals with Cellular tumor antigen p53 (Homo sapiens) (UniProt P04637). Put plainly: ATG_p53_CIS: Attagene CIS-FACTORIAL HepG2 Assay for human p53 Transcription Factor (AID 2282994). The note with it: HepG2 p53 cis-element reporter, Attagene mRNA; actives raise or lower the signal. An outline of the steps:
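HepG2 cells transiently transfected with multiplexed cis-regulated reporter transcription units read endogenous TF activity. After 24 h compound exposure, reporter mRNA was quantified by RT-PCR, fluorescent labelling, HpaI digestion and capillary electrophoresis; bidirectional fits versus DMSO baseline.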

Test [6] can be described thus: BSK_3C_TissueFactor: BioMAP Diversity Plus: 3C Assay for Tissue Factor Biomarker Activity (AID 2282997). The note with it: BioMAP 3C HUVEC, tissue factor biomarker readout; actives raise or lower the signal. A digest of the protocol:
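Values derive from bidirectional curve fitting against DMSO of Tissue Factor ELISA signals, taken 24 h after dosing primary human umbilical vein endothelial cells.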

The nature of test [7]: BSK_3C_uPAR: BioMAP Diversity Plus: 3C Assay for Urokinase-type plasminogen activator receptor (uPAR) Biomarker Activity (AID 2282998). The note with it: BioMAP 3C HUVEC, uPAR biomarker ELISA; actives raise or lower the signal. An outline of the steps:
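A multiplexed primary-cell system built on human umbilical vein endothelium was used, with chemical present for 24 h before reading. Cell-surface uPAR was detected by ELISA; signal change in either direction counted against DMSO.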

The nature of test [8]: BSK_3C_VCAM1: BioMAP Diversity Plus: 3C Assay for Vascular cell adhesion molecule 1 (VCAM1) Biomarker Activity (AID 2282999). The following applies: BioMAP 3C HUVEC, VCAM1 ELISA, cytokine-stimulated; actives raise or lower the signal. A digest of the protocol:
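Human umbilical vein endothelial cells (3C system), biomarker read by ELISA 24 h after dosing; bidirectional fit against DMSO baseline. Cytotoxicity tracked by SRB total-protein staining in parallel cultures at biomarker time.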

Test [9] is described as follows: BSK_4H_Eotaxin3: BioMAP Diversity Plus: 4H Assay for Eotaxin 3 Biomarker Activity (AID 2283000).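 On outcome: CCL26 protein level quantified by ELISA in parallel with SRB cytotoxicity check.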 The following applies: primary human endothelial cells (HUVEC); actives raise or lower the signal. A digest of the protocol:
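Endothelial primary cells (human umbilical vein) exposed to compound for 24 h. ELISA detection of Eotaxin-3.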

Test [10] has as its target human Peroxisome Proliferator-activated Receptor alpha (PPARa), PPARA (gene 5465) (UniProt Q07869). Put plainly: ATG_PPARa_TRANS: Attagene TRANS-FACTORIAL HepG2 Assay for human Peroxisome Proliferator-activated Receptor alpha (PPARa) (AID 2283001; active means hit-call score of the fitted dose curve at least 0.9, where 1 is the maximum;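 on AC50: potency for gain of reporter signal over DMSO so agonist or activator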). A digest of the protocol: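 Measures transcriptional activity of an exogenous chimeric PPARa-Gal4 protein in transiently transfected HepG2 cells after 24 h dosing. Reporter mRNA quantified via RT-PCR and capillary electrophoresis; DMSO served as negative control.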

Read-out in test [11]: Intercellular Adhesion Molecule 1 (ICAM1), ICAM1 (gene 3383)
Put plainly: BSK_3C_ICAM1: BioMAP Diversity Plus: 3C Assay for Intercellular Adhesion Molecule 1 (ICAM1) Biomarker Activity (AID 2283003). The note with it: primary human endothelial cells (HUVEC); actives raise or lower the signal. An outline of the steps: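 Human vascular endothelial primary cells, 3C conditions, 24 h treatment. ICAM-1 by ELISA.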

Test [12] deals with human Retinoic Acid Receptor beta (RARb), RARB (gene 5915) (UniProt P10826). Put plainly: ATG_RARb_TRANS: Attagene TRANS-FACTORIAL HepG2 Assay for human Retinoic Acid Receptor beta (AID 2283004; active means hit-call score of the fitted dose curve at least 0.9, where 1 is the maximum). A digest of the protocol:
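HepG2, transient MRTU transfection, NR–Gal4 chimera, 24 h treatment; RT-PCR plus CE fluorescence detection of reporter mRNA; gain of signal vs DMSO.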

The target of test [13] is Retinoic acid receptor alpha (Homo sapiens) (UniProt P10276). Put plainly: ATG_RARa_TRANS: Attagene TRANS-FACTORIAL HepG2 Assay for human Retinoic Acid Receptor alpha (RARa) (AID 2283005; active means hit-call score of the fitted dose curve at least 0.9, where 1 is the maximum). An outline of the steps: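 HepG2 transiently transfected with multiplex GAL4-UAS reporter units including a human RARa–GAL4 chimera; 24 h compound exposure. Reporter mRNA quantified by RT-PCR, 6-FAM labeling and capillary electrophoresis; gain of signal versus DMSO.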
Retinoic acid receptor alpha (Homo sapiens), sequence (P10276 whole entry, looked up, the tested form may be a part): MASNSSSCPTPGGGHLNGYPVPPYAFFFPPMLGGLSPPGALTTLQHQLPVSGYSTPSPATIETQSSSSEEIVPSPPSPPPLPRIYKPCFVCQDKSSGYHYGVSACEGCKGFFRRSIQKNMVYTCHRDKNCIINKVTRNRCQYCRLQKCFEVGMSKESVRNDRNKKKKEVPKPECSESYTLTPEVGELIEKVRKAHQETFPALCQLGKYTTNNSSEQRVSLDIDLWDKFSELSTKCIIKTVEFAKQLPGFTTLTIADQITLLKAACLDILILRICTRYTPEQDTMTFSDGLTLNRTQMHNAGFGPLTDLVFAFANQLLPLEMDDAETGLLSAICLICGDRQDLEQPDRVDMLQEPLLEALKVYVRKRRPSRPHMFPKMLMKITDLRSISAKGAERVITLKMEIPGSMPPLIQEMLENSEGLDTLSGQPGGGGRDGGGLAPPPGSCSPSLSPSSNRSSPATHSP

A short description of test [14]: BSK_3C_Proliferation: Cell Proliferation Assessment in the BioMAP Diversity Plus: 3C Assay (AID 2283006).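 On AC50: potency may reflect either rise or fall in cell number versus DMSO.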 The note with it: primary human endothelial cells (HUVEC). A digest of the protocol: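 Proliferation of human vascular endothelial primary cells after 48 h dosing, quantified as SRB-stained protein at 560 nm relative to DMSO.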
In test [15] the target is Nuclear receptor subfamily 1 group I member 2 (Homo sapiens) (UniProt O75469). The test is described as follows: ATG_PXR_TRANS: Attagene TRANS-FACTORIAL HepG2 Assay for human Pregnane X Receptor (PXR) (AID 2283008; active means hit-call score of the fitted dose curve at least 0.9, where 1 is the maximum). A digest of the protocol:
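HepG2 cells transiently transfected with multiple reporter units, here a PXR-GAL4 chimera driving a GAL4-UAS reporter; 24 h compound exposure. Reporter mRNA measured by RT-PCR, FAM labelling and capillary electrophoresis; gain of signal fitted against DMSO baseline.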

For test [16], the target named is human Retinoic Acid Receptor gamma (RARg), RARG (gene 5916) (UniProt P13631). Put plainly: ATG_RARg_TRANS: Attagene TRANS-FACTORIAL HepG2 Assay for human Retinoic Acid Receptor gamma (RARg) (AID 2283009; active means hit-call score of the fitted dose curve at least 0.9, where 1 is the maximum). An outline of the steps:
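HepG2, RARg-GAL4 TRANS system, 24 h exposure; reporter mRNA by RT-PCR + CE fluorescence; increase over DMSO.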

The target of test [17] is human RAR-related Orphan Receptor beta (RORb), RORB (gene 6096) (UniProt Q92753). The test is described as follows: ATG_RORb_TRANS: Attagene TRANS-FACTORIAL HepG2 Assay for human RAR-related Orphan Receptor beta (RORb) (AID 2283010; active means hit-call score of the fitted dose curve at least 0.9, where 1 is the maximum). An outline of the steps: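 In this TRANS-format test, human HepG2 cells express chimeric NR-Gal4 fusion proteins driving GAL4-UAS reporters. After 24 h dosing, reporter transcripts are measured by fluorescent RT-PCR/capillary electrophoresis, with DMSO as negative control.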
human RAR-related Orphan Receptor beta (RORb), RORB (gene 6096), sequence (Q92753 whole entry, looked up, the tested form may be a part): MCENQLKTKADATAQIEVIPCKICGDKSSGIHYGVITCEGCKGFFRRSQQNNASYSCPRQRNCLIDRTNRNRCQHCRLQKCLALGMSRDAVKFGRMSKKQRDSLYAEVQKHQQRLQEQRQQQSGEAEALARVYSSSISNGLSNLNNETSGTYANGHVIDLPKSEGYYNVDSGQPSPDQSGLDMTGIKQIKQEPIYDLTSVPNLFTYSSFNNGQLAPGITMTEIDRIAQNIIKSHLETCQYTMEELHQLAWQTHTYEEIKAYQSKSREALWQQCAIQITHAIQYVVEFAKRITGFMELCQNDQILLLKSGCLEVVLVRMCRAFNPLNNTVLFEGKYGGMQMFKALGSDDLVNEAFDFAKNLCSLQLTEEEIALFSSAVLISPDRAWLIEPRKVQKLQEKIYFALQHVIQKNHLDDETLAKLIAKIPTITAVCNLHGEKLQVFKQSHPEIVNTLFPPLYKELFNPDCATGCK

Test [18] deals with human RAR-related Orphan Receptor gamma (RORg), RORC (gene 6097) (UniProt P51449). The test is described as follows: ATG_RORg_TRANS: Attagene TRANS-FACTORIAL HepG2 Assay for human RAR-related Orphan Receptor gamma (RORg) (AID 2283011; active means hit-call score of the fitted dose curve at least 0.9, where 1 is the maximum). An outline of the steps: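 Activity is scored as increase in GAL4-UAS reporter mRNA over DMSO, detected by fluorescent RT-PCR and capillary electrophoresis in HepG2 cells transiently expressing a RORg-Gal4 chimera, 24 h after dosing.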
human RAR-related Orphan Receptor gamma (RORg), RORC (gene 6097), sequence (P51449 whole entry, looked up, the tested form may be a part): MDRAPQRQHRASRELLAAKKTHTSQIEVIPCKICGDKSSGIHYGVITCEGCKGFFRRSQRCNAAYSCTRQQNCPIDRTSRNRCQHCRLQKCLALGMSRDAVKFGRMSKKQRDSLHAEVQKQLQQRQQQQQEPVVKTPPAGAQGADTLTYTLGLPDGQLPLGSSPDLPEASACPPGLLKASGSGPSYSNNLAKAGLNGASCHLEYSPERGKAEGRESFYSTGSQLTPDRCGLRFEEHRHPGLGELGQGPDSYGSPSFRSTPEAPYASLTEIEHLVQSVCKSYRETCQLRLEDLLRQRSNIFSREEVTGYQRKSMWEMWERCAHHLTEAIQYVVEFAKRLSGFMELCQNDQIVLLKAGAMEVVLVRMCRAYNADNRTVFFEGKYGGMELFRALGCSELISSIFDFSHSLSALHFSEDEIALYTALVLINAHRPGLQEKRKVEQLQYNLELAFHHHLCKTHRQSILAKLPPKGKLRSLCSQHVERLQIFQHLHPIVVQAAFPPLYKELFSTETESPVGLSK

The target in test [19] is human Peroxisome Proliferator-activated Receptor delta (PPARd), PPARD (gene 5467) (UniProt Q03181). The test is described as follows: ATG_PPARd_TRANS: Attagene TRANS-FACTORIAL HepG2 Assay for human Peroxisome Proliferator-activated Receptor delta (PPARd) (AID 2283002; active means hit-call score of the fitted dose curve at least 0.9, where 1 is the maximum). An outline of the steps: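 HepG2 cells transiently transfected with GAL4-UAS multiplexed reporter units driven by exogenous chimeric NR-GAL4 proteins; 24 h compound exposure. Reporter mRNA measured by RT-PCR, 6-FAM primer extension, HpaI digestion and capillary electrophoresis; gain of signal fitted relative to DMSO.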
human Peroxisome Proliferator-activated Receptor delta (PPARd), PPARD (gene 5467), sequence (Q03181 whole entry, looked up, the tested form may be a part): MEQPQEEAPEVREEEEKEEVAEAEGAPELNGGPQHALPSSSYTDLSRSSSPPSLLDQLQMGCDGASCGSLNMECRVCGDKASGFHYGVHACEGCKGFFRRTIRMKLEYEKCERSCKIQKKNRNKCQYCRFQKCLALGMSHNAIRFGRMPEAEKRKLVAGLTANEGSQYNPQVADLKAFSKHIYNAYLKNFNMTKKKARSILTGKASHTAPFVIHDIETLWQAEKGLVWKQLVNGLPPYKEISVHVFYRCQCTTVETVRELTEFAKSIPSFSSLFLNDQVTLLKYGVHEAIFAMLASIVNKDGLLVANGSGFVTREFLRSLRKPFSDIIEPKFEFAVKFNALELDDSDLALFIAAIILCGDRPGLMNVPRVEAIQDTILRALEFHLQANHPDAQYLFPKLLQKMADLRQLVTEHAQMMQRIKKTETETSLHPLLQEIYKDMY

In test [20] the target is Peroxisome proliferator-activated receptor gamma (Homo sapiens) (UniProt P37231). The test is described as follows: ATG_PPARg_TRANS: Attagene TRANS-FACTORIAL HepG2 Assay for human Peroxisome Proliferator-activated Receptor-gamma (PPARg) (AID 2283007; active means hit-call score of the fitted dose curve at least 0.9, where 1 is the maximum). An outline of the steps:
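Chimeric NR-Gal4 transactivation is measured in transiently transfected HepG2 cells by reporter mRNA induction at 24 h. Detection uses RT-PCR with fluorescent labelling and capillary electrophoresis; DMSO defines baseline.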

human Peroxisome Proliferator-activated Receptor alpha (PPARa), PPARA (gene 5465), sequence (Q07869 whole entry, looked up, the tested form may be a part): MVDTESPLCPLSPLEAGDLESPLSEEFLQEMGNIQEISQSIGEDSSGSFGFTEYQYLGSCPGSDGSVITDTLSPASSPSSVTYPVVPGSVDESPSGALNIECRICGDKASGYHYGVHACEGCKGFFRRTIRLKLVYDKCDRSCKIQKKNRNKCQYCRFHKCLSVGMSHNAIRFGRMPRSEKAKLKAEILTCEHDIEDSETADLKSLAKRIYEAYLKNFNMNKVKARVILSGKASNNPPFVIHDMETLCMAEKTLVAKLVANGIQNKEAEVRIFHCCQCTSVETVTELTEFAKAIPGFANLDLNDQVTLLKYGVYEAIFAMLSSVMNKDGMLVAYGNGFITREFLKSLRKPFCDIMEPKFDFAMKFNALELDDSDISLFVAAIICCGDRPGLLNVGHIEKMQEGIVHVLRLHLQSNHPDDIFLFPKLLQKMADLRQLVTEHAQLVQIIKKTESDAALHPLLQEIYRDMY
Cellular tumor antigen p53 (Homo sapiens), sequence (P04637 whole entry, looked up): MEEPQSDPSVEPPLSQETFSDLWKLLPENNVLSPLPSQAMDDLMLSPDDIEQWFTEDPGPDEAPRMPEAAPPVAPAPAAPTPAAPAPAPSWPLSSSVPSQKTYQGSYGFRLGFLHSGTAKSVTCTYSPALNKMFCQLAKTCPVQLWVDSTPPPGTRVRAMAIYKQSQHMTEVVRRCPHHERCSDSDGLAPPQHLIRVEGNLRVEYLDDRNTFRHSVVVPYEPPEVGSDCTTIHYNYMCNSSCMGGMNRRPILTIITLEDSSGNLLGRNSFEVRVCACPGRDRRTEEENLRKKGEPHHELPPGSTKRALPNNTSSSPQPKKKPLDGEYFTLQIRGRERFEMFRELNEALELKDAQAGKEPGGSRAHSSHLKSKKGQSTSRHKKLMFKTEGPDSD
Nuclear receptor subfamily 1 group I member 2 (Homo sapiens), sequence (O75469 whole entry, looked up, the tested form may be a part): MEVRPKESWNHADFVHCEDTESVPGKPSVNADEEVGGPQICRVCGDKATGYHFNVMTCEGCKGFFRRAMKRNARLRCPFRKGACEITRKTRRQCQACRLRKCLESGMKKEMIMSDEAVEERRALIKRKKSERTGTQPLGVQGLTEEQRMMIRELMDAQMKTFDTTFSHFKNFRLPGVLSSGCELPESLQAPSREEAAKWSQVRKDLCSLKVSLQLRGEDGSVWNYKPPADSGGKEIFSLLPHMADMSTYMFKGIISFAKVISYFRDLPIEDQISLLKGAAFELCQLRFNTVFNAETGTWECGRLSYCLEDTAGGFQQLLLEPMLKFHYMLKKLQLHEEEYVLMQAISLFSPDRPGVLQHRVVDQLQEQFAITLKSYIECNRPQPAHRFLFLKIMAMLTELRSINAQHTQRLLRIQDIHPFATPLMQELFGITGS
human Retinoic Acid Receptor gamma (RARg), RARG (gene 5916), sequence (P13631 whole entry, looked up, the tested form may be a part): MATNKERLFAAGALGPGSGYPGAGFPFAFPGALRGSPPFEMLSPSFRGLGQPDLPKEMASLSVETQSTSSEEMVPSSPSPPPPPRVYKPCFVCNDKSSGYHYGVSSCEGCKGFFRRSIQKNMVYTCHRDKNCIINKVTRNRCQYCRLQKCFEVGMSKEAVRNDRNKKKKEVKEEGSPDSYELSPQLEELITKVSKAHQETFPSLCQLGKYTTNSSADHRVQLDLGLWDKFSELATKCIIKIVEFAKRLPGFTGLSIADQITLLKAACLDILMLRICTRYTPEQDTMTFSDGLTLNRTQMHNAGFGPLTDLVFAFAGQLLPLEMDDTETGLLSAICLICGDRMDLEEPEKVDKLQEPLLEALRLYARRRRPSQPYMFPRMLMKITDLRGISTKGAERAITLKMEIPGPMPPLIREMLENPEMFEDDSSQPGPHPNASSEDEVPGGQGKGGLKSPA
human Retinoic Acid Receptor beta (RARb), RARB (gene 5915), sequence (P10826 whole entry, looked up, the tested form may be a part): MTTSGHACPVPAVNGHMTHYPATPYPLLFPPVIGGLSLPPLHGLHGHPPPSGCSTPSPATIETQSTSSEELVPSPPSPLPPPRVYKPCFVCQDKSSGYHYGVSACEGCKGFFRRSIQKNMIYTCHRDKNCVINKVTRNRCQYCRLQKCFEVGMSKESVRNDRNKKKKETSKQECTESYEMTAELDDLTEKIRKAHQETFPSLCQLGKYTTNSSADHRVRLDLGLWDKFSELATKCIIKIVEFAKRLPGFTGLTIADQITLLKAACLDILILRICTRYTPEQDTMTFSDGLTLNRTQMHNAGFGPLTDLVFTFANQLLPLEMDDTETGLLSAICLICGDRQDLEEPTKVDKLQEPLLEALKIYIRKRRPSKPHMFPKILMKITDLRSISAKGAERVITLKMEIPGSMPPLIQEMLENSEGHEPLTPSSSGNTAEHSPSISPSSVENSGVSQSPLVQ

For the compound `O=C(OC[C@H]1O[C@@H](OC(=O)c2cc(O)c(O)c(OC(=O)c3cc(O)c(O)c(O)c3)c2)[C@H](OC(=O)c2cc(O)c(O)c(OC(=O)c3cc(O)c(O)c(O)c3)c2)[C@@H](OC(=O)c2cc(O)c(O)c(OC(=O)c3cc(O)c(O)c(O)c3)c2)[C@@H]1OC(=O)c1cc(O)c(O)c(OC(=O)c2cc(O)c(O)c(O)c2)c1)c1cc(O)c(O)c(OC(=O)c2cc(O)c(O)c(O)c2)c1`, the call in [1], in test [2], in test [3], in [4], in test [5] and in test [7] was inactive. In addition, the compound was classed as inactive in [10], in [11], in test [12], in test [13], in test [15] and in test [16]. The call in test [17] and in test [18] was inactive. The AC50 is 7.77 µM (active) in test [6], 11.2 µM (active) in [8], 8.95 µM (active) in test [9] and 9.47 µM (active) in [14].

For `C1N2CN3CN1CN(C2)C3`, the compound was called inactive in [1], in [2], in test [3], in test [5], in test [7] and in [8]. In addition, the outcome in [9], in test [11], in test [13], in test [14] and in [15] was inactive.

Regarding `CC(C)CCO`, the call in [1], in [2], in test [3], in test [7], in test [8] and in test [9] was inactive. Besides, the outcome in test [10], in [11], in test [12], in test [13], in test [14] and in test [15] was inactive. Moreover, the outcome in test [16] and in test [18] was inactive.

For `O=C(NS(=O)(=O)/C=C/c1ccccc1)c1ccc(F)cc1Cl`, the call in test [1], in test [2], in test [3], in test [5], in [7] and in [8] was inactive. The result in test [9], in [11] and in test [17] was inactive. Further, the AC50 in test [14] was 6.4 µM (active); in [15] it was 16.2 µM (active).

On to `CCCCCCCCO`, for which the compound was called inactive in test [1], in test [3], in test [4], in test [5], in test [6] and in [7]. Also, the outcome in test [8], in test [9], in [11], in test [12], in [14] and in test [15] was inactive. Also, in [16], the result was inactive.

As for `CCOC(=O)COc1ccc2c(c1)CC(NCC(O)c1cccc(Cl)c1)CC2` (stereo not given), the compound was classed as inactive in [1], in [2], in test [3], in test [4], in test [19] and in test [12]. Further, the result in test [15], in test [16], in [17] and in test [18] was inactive. The AC50 is 49.8 µM (active) in test [5]; 28.5 µM (active) in test [7]; 27.5 µM (active) in test [8]; 34.3 µM (active) in test [9]; 33 µM (active) in test [10]; 28.4 µM (active) in test [11]. The AC50 was 15.3 µM (active) in test [14] and 21.7 µM (active) in [20].

Turning to `CNS(=O)(=O)c1cc(C(=O)N2CCC(CCN3C4CCC3CC(n3c(C)nc5ccccc53)C4)(c3cccc(F)c3)CC2)c(Cl)cc1F` (stereo not given), the call in test [1], in test [4], in test [6], in test [19], in test [11] and in [12] was inactive. For the same compound, the compound was classed as inactive in [16] and in test [18]. Also, the AC50 in test [2] is 5.18 µM (active); in test [3], 2.71 µM (active); in [5], 6.99 µM (active); in test [7], 16.7 µM (active); in test [9], 30.9 µM (active); in test [14], 15.4 µM (active). In test [15], the AC50 was 0.779 µM (active).
